Compound activity: PubChem, National Center for Advancing Translational Sciences (NCATS)
Hits are enriched below; roughly 21% of the tested compounds scored in any of these assays.
TDP1 cell CPT – qHTS for Inhibitors of human tyrosyl-DNA phosphodiesterase 1 (TDP1): qHTS in cells in presence of CPT; Potency, µM (highest dose often 46.2 µM), usual class: inhibitors; chicken DT40 Tdp1-/-;hTDP1 cells + 20 nM CPT, ATP luminescence, 48 h; AID 686979, 2013; 420,000 tested, 12% active; further: nearly all actives have a fitted effect of over 55% in size
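Cell growth measured by CellTiter-Glo luminescence after a minimum 48 h, 37 C compound exposure with 20 nM CPT in Tdp1-knockout DT40 cells stably expressing hTDP1, seeded 400/well; qHTS titration format.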
IL1B secr inh – qHTS for Inhibitors of Inflammasome Signaling: IL-1-beta AlphaLISA Primary Screen. activity change, % at 57.5 µM. AID 743279, 2014. THP-1 LPS/ATP IL-1B secretion, AlphaLISA, 16 h; hits give low values. 360,000 tested, 4.7% active; in the data active means activity change below about -50%; inconclusive means mostly about -30% to -49%
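Secreted IL-1B measured by AlphaLISA bead assay after 16 h compound exposure of THP-1 cells; compounds (final up to 57.5 uM) added 1 h before LPS (250 ng/mL) and ATP (1.25 mM) stimulation; lower signal means less secretion.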
ClpP mod – qHTS Assay for Activators of ClpP. ATP-dependent Clp protease proteolytic subunit (Bacillus subtilis (strain 168)), P80244. purified B. subtilis ClpP, FRET peptide cleavage, 20 min. Potency, µM (highest dose often 57.5 µM). 340,000 tested, 1.9% active. AID 651965, 2013; active means well fitted falling curve with a large enough effect; inconclusive means small, poorly fitted or top-dose-only effect; inactive means no such curve, though single readings can be large or run the other way; further: the source files actives as falling curves though it sought activators and does not explain the sign; nearly all actives have a fitted effect of over 65% in size
Target sequence (P80244 whole entry, looked up): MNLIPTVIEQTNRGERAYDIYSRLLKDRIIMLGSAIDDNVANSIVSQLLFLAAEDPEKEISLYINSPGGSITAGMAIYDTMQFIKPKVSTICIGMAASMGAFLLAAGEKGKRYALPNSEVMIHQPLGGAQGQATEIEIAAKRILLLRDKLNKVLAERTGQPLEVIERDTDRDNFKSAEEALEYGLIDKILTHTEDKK
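ClpP 10 microg/mL final, pH 8 Tris/KCl buffer with BSA, glycerol, Tween-20; compound pinned in; FRET-FV substrate; RT 20 min; Ex320/Em430; ΔFRET vs ADEP 5.8 microM, DMSO, no enzyme.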
DRD3 antagonist – qHTS of D3 Dopamine Receptor Antagonist: qHTS | max response, negative = inhibition, % | 360,000 tested, 2.5% active | AID 652054, 2013 | D(3) dopamine receptor (Homo sapiens), P35462 | D3R cells, DiscoveRx beta-arrestin luminescence, antagonist mode; hits give low values; in the data active means max response below about -50%; inconclusive means no clear call, values can overlap the other calls
Target sequence (P35462 whole entry, looked up): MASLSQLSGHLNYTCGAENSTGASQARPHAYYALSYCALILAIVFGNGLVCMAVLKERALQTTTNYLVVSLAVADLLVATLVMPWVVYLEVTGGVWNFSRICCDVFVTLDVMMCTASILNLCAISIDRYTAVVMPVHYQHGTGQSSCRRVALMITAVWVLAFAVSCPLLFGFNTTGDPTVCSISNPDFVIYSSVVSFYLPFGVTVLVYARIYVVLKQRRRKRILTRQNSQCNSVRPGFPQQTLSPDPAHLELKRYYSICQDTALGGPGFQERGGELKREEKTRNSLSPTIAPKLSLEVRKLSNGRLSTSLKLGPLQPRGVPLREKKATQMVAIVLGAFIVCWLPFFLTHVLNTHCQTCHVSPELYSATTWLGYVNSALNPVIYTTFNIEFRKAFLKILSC
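Cells expressing the human receptor were seeded at 1500 cells/well, incubated overnight at 37 degrees C in 5% CO2, then exposed to library compounds with dopamine controls for 90 minutes at 37 degrees C before luminescent detection.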
DRD3 agonist – qHTS of D3 Dopamine Receptor Agonist: qHTS | D(3) dopamine receptor (Homo sapiens), P35462 | D3R DiscoveRx beta-arrestin cells, luminescence, 90 min | max activation, % | 410,000 tested, 0.58% active | AID 652048, 2013; in the data active means max activation above about 30%
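Agonist-mode cell screen: cells plated at 1500/well and incubated overnight at 37 °C, then exposed to library compounds for 90 min at 37 °C. Detection reagent was added for 30–60 min at room temperature, and luminescence was read.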
TDP1 cell noCPT – qHTS for Inhibitors of human tyrosyl-DNA phosphodiesterase 1 (TDP1): qHTS in cells in absence of CPT; Potency, µM (top dose mostly 46.2 µM), hits mostly inhibitors; DT40 Tdp1-/- hTDP1 cells, no CPT, ATP luminescence, 48 h; AID 686978, 2013; 420,000 tested, 15% active; further: nearly all actives have a fitted effect of over 55% in size
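Readout: luminescence from CellTiter-Glo after 30 min in the dark at RT. Cells: DT40 Tdp1-/- with stable hTDP1, 400/well. Exposure: compounds alone, ≥48 hr, 37 °C.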
Hits are given with their value; ! = not confirmed by another sample; [ ] = another dose, or the depositor's remark. Unless noted, the call rests on the fitted dose curve; in most records, active means well fitted inhibition curve with a large enough effect; inconclusive means small, poorly fitted or top-dose-only effect; inactive means flat fitted curve, though single readings scatter.

O=C(Oc1ccc([N+](=O)[O-])cc1)C1CC(=O)N(c2ccc3c(c2)OCCO3)C1 (stereo not given) was read as TDP1 cell CPT inactive, IL1B secr inh inactive, ClpP mod inconclusive, DRD3 antagonist inactive, DRD3 agonist inactive and TDP1 cell noCPT inactive.
Cc1ccc(CN(C(=O)c2ccc(F)cc2)c2ccccn2)o1 was read as TDP1 cell CPT inactive, ClpP mod inactive, DRD3 agonist inactive and TDP1 cell noCPT inconclusive.
Screening CC(C)Cn1c(C(C)NC(=O)Cc2ccccc2)nc2ccccc21 (stereo not given) returned TDP1 cell CPT 12µM, IL1B secr inh inactive, ClpP mod inactive, DRD3 antagonist inactive, DRD3 agonist inactive and TDP1 cell noCPT 6.5µM.
`CCC(Sc1nc(C)cc(=O)[nH]1)C(=O)Nc1sc2c(c1C#N)CCCC2` (stereo not given) gave TDP1 cell CPT 16µM, IL1B secr inh inactive, ClpP mod inactive, DRD3 antagonist inactive, DRD3 agonist inactive and TDP1 cell noCPT 16µM.
`Nc1nnc(SCC(=O)Nc2cccc(F)c2)s1` gave TDP1 cell CPT inactive, ClpP mod inactive, DRD3 agonist inactive and TDP1 cell noCPT inactive.
For O=C(CN1CCN(CC(=O)Nc2ccccc2F)CC1)Nc1ccc(Cl)c(C(F)(F)F)c1 the results were TDP1 cell CPT 7.3µM, ClpP mod inactive, DRD3 agonist inactive and TDP1 cell noCPT 6.5µM.
`CC(C)CC(=O)Nc1cc(-c2ccccc2F)nn1-c1ccccc1` gave TDP1 cell CPT 26µM, ClpP mod inactive, DRD3 agonist inactive and TDP1 cell noCPT 12µM.
For O=S(=O)(c1ccc(Br)cc1)N1CCOCC1 the results were TDP1 cell CPT inactive, ClpP mod inactive and TDP1 cell noCPT inactive.
For NC(=O)CC(NC(=O)Cc1cccc2ccccc12)c1ccc(NCc2ccccc2)c([N+](=O)[O-])c1 (stereo not given) the results were TDP1 cell CPT inconclusive, IL1B secr inh inactive, ClpP mod inactive, DRD3 antagonist -50.8, DRD3 agonist inactive and TDP1 cell noCPT inconclusive.
For CCCCOc1cc(C(=O)NCCN(CC)CC)c2ccccc2n1 the results were TDP1 cell CPT 21µM!, IL1B secr inh -50!, ClpP mod inactive, DRD3 antagonist inactive, DRD3 agonist inactive and TDP1 cell noCPT 7.3µM.
Screening CCC(=O)Nc1cccc(-c2nnc(-c3cccc(NC(=O)CC)c3)o2)c1 returned TDP1 cell CPT inconclusive, IL1B secr inh inactive, ClpP mod inactive, DRD3 antagonist inactive, DRD3 agonist inactive and TDP1 cell noCPT inconclusive.
Screening CCOCCCNCc1ccc(OCCC(C)C)c(OC)c1 returned TDP1 cell CPT inactive, IL1B secr inh inactive, DRD3 antagonist inactive, DRD3 agonist inactive and TDP1 cell noCPT inactive.
Cc1ccc(SCc2c(-c3ccccc3)nn(C)c2Cl)cc1 was read as TDP1 cell CPT inconclusive, IL1B secr inh inactive, ClpP mod inactive, DRD3 antagonist inactive, DRD3 agonist inactive and TDP1 cell noCPT 16.4µM.
N=c1c2c(-c3ccccc3)c(-c3ccccc3)oc2ncn1CCCN1CCOCC1 was read as TDP1 cell CPT 21µM, IL1B secr inh inconclusive, ClpP mod inconclusive, DRD3 antagonist inconclusive, DRD3 agonist inactive and TDP1 cell noCPT 18µM.
`COc1ccc(C2/C=C\CN(C(=O)c3ccccc3)CC(=O)N2Cc2cccc(F)c2)cc1` (stereo not given) gave TDP1 cell CPT inconclusive, IL1B secr inh inactive, ClpP mod inactive, DRD3 antagonist inactive, DRD3 agonist inactive and TDP1 cell noCPT inactive.
`CC1=CC=CC2=NC(=O)CC(C)(C(=O)O)N12` (stereo not given) gave TDP1 cell CPT inactive, IL1B secr inh inactive, ClpP mod inconclusive, DRD3 antagonist inactive, DRD3 agonist inactive and TDP1 cell noCPT inactive.
`COc1cc2cc(C(c3nnnn3C3CCCC3)N3CCCCC3)c(=O)[nH]c2cc1OC` (stereo not given) gave TDP1 cell CPT inactive, IL1B secr inh inactive, ClpP mod 22µM, DRD3 antagonist inactive, DRD3 agonist inactive and TDP1 cell noCPT inactive.
COc1ccc(NC(=O)N(C)C[C@H]2Oc3ccc(NS(=O)(=O)c4ccccc4)cc3C(=O)N([C@H](C)CO)C[C@@H]2C)cc1 was read as TDP1 cell CPT inactive, IL1B secr inh inactive, ClpP mod inactive, DRD3 antagonist inactive, DRD3 agonist inactive and TDP1 cell noCPT inactive.
`O=C(Nc1ccc2c(c1)OCCO2)C1CCCN(S(=O)(=O)c2cccs2)C1` (stereo not given) gave TDP1 cell CPT 13µM, IL1B secr inh inactive, ClpP mod inactive, DRD3 antagonist inactive, DRD3 agonist inactive and TDP1 cell noCPT inconclusive.
For CCn1c(=N)n(CC(O)COc2cccc(C)c2)c2ccccc21 (stereo not given) the results were TDP1 cell CPT 15µM, IL1B secr inh inconclusive, ClpP mod inactive, DRD3 antagonist inactive, DRD3 agonist inactive and TDP1 cell noCPT 9.2µM.
`COc1nc(-c2ccccc2)cc(C(F)(F)F)n1` gave TDP1 cell CPT inactive, IL1B secr inh inactive, ClpP mod inactive, DRD3 antagonist inactive, DRD3 agonist inactive and TDP1 cell noCPT inactive.
Screening CCOc1ccccc1C(=O)NC(C(=O)OCn1nnc2ccccc2c1=O)C(C)C (stereo not given) returned TDP1 cell CPT inconclusive, IL1B secr inh inactive, ClpP mod inactive, DRD3 antagonist inactive, DRD3 agonist inactive and TDP1 cell noCPT 26µM.
O=C1OC(OC(=O)c2cccnc2Nc2cccc(C(F)(F)F)c2)c2ccccc21 (stereo not given) was read as TDP1 cell CPT inactive, DRD3 agonist inactive and TDP1 cell noCPT inactive.
For COc1ccccc1N(CC(=O)NCc1ccco1)S(=O)(=O)c1ccc(C)cc1 the results were TDP1 cell CPT inactive, IL1B secr inh -85, DRD3 antagonist inactive, DRD3 agonist inactive and TDP1 cell noCPT inactive.
Screening O=C(Nc1ccc2oc(-c3ccc4ccccc4c3)nc2c1)c1cccc(Cl)c1Cl returned TDP1 cell CPT 8.2µM, ClpP mod inactive, DRD3 agonist inactive and TDP1 cell noCPT 5.17µM.
For CCOc1cccc(C2/C(=C(/O)c3ccc4c(c3)CC(C)O4)C(=O)C(=O)N2Cc2ccncc2)c1 (stereo not given) the results were TDP1 cell CPT inactive, IL1B secr inh inactive, ClpP mod inactive, DRD3 antagonist inactive, DRD3 agonist inactive and TDP1 cell noCPT inactive.
Screening Cc1cccc(NC(=O)Nc2nnc(N(C)C3CCCCC3)s2)c1C returned TDP1 cell CPT inactive, ClpP mod inactive, DRD3 agonist inactive and TDP1 cell noCPT inconclusive.
`COc1cc(/C=C/c2noc(-c3ccccc3O)n2)cc(OC)c1OC` gave TDP1 cell CPT inactive, IL1B secr inh inactive, ClpP mod inactive, DRD3 antagonist inactive, DRD3 agonist inactive and TDP1 cell noCPT inconclusive.
For COc1ccccc1NC(=S)NC(=O)C1CC1 the results were TDP1 cell CPT inactive, IL1B secr inh inactive, ClpP mod inactive, DRD3 antagonist inactive, DRD3 agonist inactive and TDP1 cell noCPT inactive.
